Inconclusive results are not listed. Activity calls are given as the source filed them. The call rests on the fitted dose curve; in most records, active means well fitted cell-killing curve with a large enough effect; inconclusive means small, poorly fitted or top-dose-only effect; inactive means flat fitted curve, though single readings scatter.
Potency means the concentration at half of the fitted maximal effect.

A short description of this experiment: Quantitative highthroughput screen to assess conditional lethalithy of P12 Ichikawa cells grown in RPMI1640 with untreated serum (RPMI+s) (AID 1963881). Further: nearly all actives have a fitted effect of over 35% in size. Conditions: ATP luminescence, 48 h; Potency: viability; series mostly up to 45.8 µM; viability: at the top concentration. An excerpt:
Assay Provider: Jason Cantor Ph.D.
Department of Biochemistry
University of Wisconsin-Madison, Madison, WI, USA
Chemical screening studies have identified drug sensitivities across hundreds of cancer cell lines but most putative therapeutics fail to translate. Discovery and development of drug candidates in models that more accurately reflect nutrient levels in human blood is a major challenge. Here we performed high-throughput screens in conventional versus Human Plasma-Like Medium (HPLM) to identify compounds that were "missed" when screening using the artificial culture condition. Sets of conditional anticancer compounds spanned phases of clinical development and included non-oncology drugs were assessed. […] We also traced conditional phenotypes for several chemotherapeutics to availability of HPLM-specific metabolites and confirmed others for compounds whose reported targets are encoded by nonessential genes. Our findings establish generalizable strategies for exploiting conditional lethality in HPLM to reveal therapeutic candidates and mechanisms of action in cancer cells.
Described herein are the results of each viability screens against three cell lines: NOMO1 (an acute myeloid leukemia cell line); P12-Ichikawa (a T-cell acute lymphoblastic leukemia); and SEM (a B-cell ALL). Each assay was screened using 3 different cell culture media: homemade human plasma-Like medium with 10% dialyzed fetal bovine serum (HPLM+ds); RPMI1640 with 10% untreated FBS and 5mM glucose (RPMI+s); and RPMI1640 with 10% dialyzed fetal bovine serum and 5 mM glucose (RPMI+ds).
PROTOCOL TABLE (as described by Inglese J, Shamu CE and Guy RK. 2007)
SEQUENCE No. (e.g., 1, 2, 3, etc.); […] (e.g., Cells, Incubation, Reagent, etc.); VALUE and DESCRIPTION.
1; Cells; 5 uL; white, solid bottom 1536-well Greiner assay plate.
2; Compounds; 23 nL; Kalypsis pin tool (Wako USA) equipped with a 1536-well pin head to transfer to the assay plates.
3; Incubation; 48 hours; 37C incubation.
4; Reagent; 3 uL; CellTiter Glo (Promega).
5; Incubation; 5 min, room temperature
6; Detection; Luminescence, Viewlux PerkinElmer.
NOTES (numbers refer to Sequence numbers above)
1. Briefly, 5 ul of cell reagent was dispensed using a Multidrop Combi Dispenser. The NOMO1 and SEM cells were plated at 500 cells/well and the P12-Ichikawa line at 1000 cells/well.
2. After seeding the cells, 23 nL of MIPE 4.1 library compounds (in DMSO) were added to each plate using a Kalypsys 1536 Pintool dispenser. Bortezomib at final concentration of […] and DMSO were added to each plate as positive and negative controls respectively. For each screen, MIPE 4.1 compounds were added over an eleven-point concentration range […] in 3-fold dilutions.
3. Each plate was covered with a stainless steel gasketed lid to prevent evaporation and incubated for 48 hour at 37C, 95% relative humidity, and 5% CO2.
4-5. Three microliter CellTilter-GloTM luminescent substrate mix (Promega) reagent was added to the assay plate and incubated at room temperature for 5 min.
6. The luminescence signal was measured using a ViewLux (PerkinElmer) multiplate reader with a 2 second exposure time per plate. Data for each compound were normalized as percent viability such that measurements for DMSO and the empty well controls in each plate were defined as 100% and 0%, respectively.
In the case of `COc1ccc2c(c[n+](C)c3c4cc5c(cc4ccc23)OCO5)c1OC`, the Potency is 11.8 µM (active).
As for `Cc1nc(-c2ccc(-c3ccc(C(=O)N4CCc5cc6c(cc54)C4(CCN(C)CC4)CO6)cc3)c(C)c2)no1`, the “viability” value is 94.9% (inactive).
Consider `COc1ccc2c(c1)[C@]13CCCCC1C(C2)N(C)CC3` (stereo not given in full), for which the “viability” value was 89.5% (inactive).
The same measure, in the same setting: the result for `CCc1c(C(=O)C(N)=O)c2c(OCC(=O)O)cccc2n1Cc1ccccc1` reads 102% (inactive).
With `NC1CC1c1ccccc1` (stereo not given), the “viability” value is 101% (inactive).
Take `CCOP(=O)(OCC)C(C)NC(=O)N(CCCl)N=O` (stereo not given): the “viability” value was 107% (inactive).
The same measure, in the same setting: in the case of `COc1ccc(C(CN(C)C)C2(O)CCCCC2)cc1` (stereo not given) it was 109% (inactive).
`C[C@@H]1O[C@@H](O[C@@H]2C=C3CC[C@@H]4[C@@H](CC[C@]5(C)[C@H](c6ccc(=O)oc6)CC[C@@]45O)[C@@]3(C)CC2)[C@H](O)[C@H](O)[C@H]1O`: the Potency was 0.0418 µM (active).
On to `Cc1cccc(C)c1NC(=O)CN1CCCC1=O`, for which the “viability” value was 95.3% (inactive).
Turning to `CN1CCN(C(=O)O[C@H]2c3nccnc3C(=O)N2c2ccc(Cl)cn2)CC1`, the “viability” value is 94.2% (inactive).
As to `CNCC(O)c1ccc(O)cc1` (stereo not given), the “viability” value was 88.9% (inactive).
On the same count and under the same terms, in the case of `CCOC(=O)c1cncn1[C@H](C)c1ccccc1` it was 107% (inactive); in that of `CC(O)=C(C#N)C(=O)Nc1cc(Br)ccc1Br`, 95.3% (inactive).
Turning to `COc1ccc2c(c1OC)CN1CCc3cc4c(cc3C1C2)OCO4` (stereo not given), the Potency was 1.87 µM (active).
Regarding `Cc1ncc(OC[C@@]2(c3cccc(F)c3)C[C@H]2C(=O)Nc2ccc(F)cn2)c(C)n1`, the “viability” value is 89.1% (inactive).
With `O=C(O)C(=O)c1cn(Cc2ccccc2)c2ccc(-c3ccc(OC(F)(F)F)cc3)cc12`, the “viability” value was 92.7% (inactive).
Still for that read-out and setting: the result for `COc1cccc2c1[C@]13CCN(CC4CC4)[C@H](C2)[C@]1(OC)CCC(=O)C3` reads 98.3% (inactive).
On the same count and under the same terms, in the case of `CSCC[C@@H](NC(=O)[C@@H](Cc1ccccc1)NC(=O)CNC(=O)CNC(=O)[C@@H](N)Cc1ccc(O)cc1)C(=O)O` it was 99% (inactive); in that of `CC(=O)Nc1ccc(OC[C@](C)(O)C(=O)Nc2ccc([N+](=O)[O-])c(C(F)(F)F)c2)cc1`, 98.3% (inactive).
Turning to `CC(=O)O[C@@]12CO[C@H]1C[C@H](O)[C@@]1(C)C(=O)[C@H](O)C3=C(C)[C@@H](O)C[C@@](O)([C@@H](OC(=O)c4ccccc4)[C@@H]21)C3(C)C`, the Potency is 9.35 µM (active).
For the molecule `C#CC1(O)CCC2C3CCC4=CC(=O)CCC4(C)C3CCC21C` (stereo not given), the “viability” value is 107% (inactive).
Take `CC(C)(C)c1cc(C=C(C#N)C#N)cc(Br)c1O`: the “viability” value was 87% (inactive).
`CC[C@@H]1[C@@H](C)O[C@@](O)([C@@H](C)[C@H](O)[C@H](C)[C@H]2OC(=O)C=CC=C[C@@H](C)[C@@H]([C@@H](C)[C@@H](O)[C@H](C)[C@@]3(O)C[C@H](O[C@H]4C[C@H](O)[C@H](O)[C@H](C)O4)[C@H](CC)[C@@H](C)O3)OC(=O)C=CC=C[C@@H]2C)C[C@H]1O[C@H]1C[C@H](O)[C@H](O)[C@H](C)O1`: the Potency was 7.43 µM (active).
In the case of `CC[C@@H](C(N)=O)N1CCCC1=O`, the “viability” value is 98% (inactive).
Consider `CN(C)CCc1ccc(O)cc1`, for which the “viability” value is 112% (inactive).
As for `CC(=O)OCC1=C(C(=O)O)N2C(=O)[C@@H](N)[C@@H]2SC1`, the Potency is 1.48 µM (active).
With `COc1ccc(C(=O)c2c(C)n(CCN3CCOCC3)c3cc(I)ccc23)cc1`, the Potency is 4.18 µM (active).
Regarding `CN1CCN(c2ccc([N+](=O)[O-])c3no[n+]([O-])c23)CC1`, the “viability” value is 102% (inactive).
Regarding `CCC1(c2ccc(N)cc2)CCC(=O)NC1=O` (stereo not given), the “viability” value was 101% (inactive).
As to `O=C(NCC1CCOCC1)c1cnc(Nc2ccc(Cl)cc2Cl)nc1C(F)(F)F`, the “viability” value is 93.3% (inactive).
As for `C[C@@H]1C[C@@H]([C@H](O)CC2CC(=O)NC(=O)C2)C(=O)[C@@H](C)C1`, the Potency was 0.264 µM (active).
With `C[C@]12CC[C@H](O)CC1=CC[C@H]1[C@H]3CCC(=O)[C@@]3(C)CC[C@@H]12`, the “viability” value was 92.5% (inactive).
In the case of `CN(C)[C@@H]1C(=O)C(C(N)=O)=C(O)[C@@]2(O)C(=O)C3=C(O)c4c(O)cccc4[C@@](C)(O)[C@H]3C[C@@H]12`, the “viability” value was 100% (inactive).
On the same count and under the same terms, in the case of `CC(C)c1cccc(C(C)C)c1O` it was 108% (inactive).
Regarding `CCN1C[C@]2(OC(=O)c3ccccc3NC(C)=O)CC[C@H](OC)[C@@]34[C@H]5CC6[C@@H](OC)C[C@](O)(C(C[C@@H]23)[C@@H]14)[C@@]5(O)[C@@H]6OC`, the “viability” value was 103% (inactive).
As for `COC1(CS(=O)c2ccccc2)CCN(CCc2c[nH]c3ccc(F)cc23)CC1` (stereo not given), the “viability” value is 97.8% (inactive).
On to `CN(C)[C@@H]1C(=O)C(C(N)=O)=C(O)[C@@]2(O)C(=O)C3=C(O)c4c(O)cccc4[C@@](C)(O)[C@H]3[C@H](O)[C@@H]12`, for which the “viability” value was 103% (inactive).
On to `CC(=O)N(C)c1cccc(-c2ccnc3c(C(=O)c4cccs4)cnn23)c1`, for which the “viability” value was 95.7% (inactive).
Turning to `CC(C)[C@H]1C(=O)N[C@H](CO)Cc2c[nH]c3cccc(c23)N1C`, the Potency is 0.372 µM (active).
Same read-out and setting: the result for `O=P1(N(CCCl)CCCl)NCCCO1` (stereo not given) reads 14.8 µM (active).

These data come from PubChem BioAssay (NCATS).
